Results as given in article PMC8384837, “Expanding the binding specificity for RNA recognition by a PUF domain”.

Legend:
Assay in all cases: yeast three-hybrid, YBZ-1, SC-Leu-His + 0.5 mM 3-AT, 4 days
Conditions in all cases: tags: N-Gal4 AD-HA kept; label: inside an RPR1-promoter hybrid RNA with tandem MS2 sites; ssRNA
PUM1 PUF domain R5-SMS = PUM1 PUF domain R5-SMS (Homo sapiens, UniProt Q14671 828-1176, C1007S;R1008M;Q1011S)
Method in brief: (§1)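 Matching RNA elements and Pumilio-1 PUF domain libraries, randomized at the three base-contacting residues of every repeat, were co-expressed from a centromeric plasmid in strain YBZ-1 (LexA–MS2 coat fusion, HIS3 reporter). The repeat regions were PCR-amplified and Illumina-sequenced from cells grown four days on SC-Leu (input) or SC-Leu-His + 0.5 mM 3-AT (selection). The interaction score is the log change in variant frequency from input to selection. It is computed in log2, with a pseudocount of 1 for absent variants.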

PUM1 PUF domain R5-NQR = PUM1 PUF domain R5-NQR (Homo sapiens, UniProt Q14671 828-1176, C1007N;R1008Q;Q1011R)
Method in brief: as §1

PUM1 PUF domain R5-FNL = PUM1 PUF domain R5-FNL (Homo sapiens, UniProt Q14671 828-1176, C1007F;R1008N;Q1011L)
Method in brief: as §1

PUM1 PUF domain R5-RFV = PUM1 PUF domain R5-RFV (Homo sapiens, UniProt Q14671 828-1176, C1007R;R1008F;Q1011V)
Method in brief: as §1

PUM1 PUF domain R7-QPK = PUM1 PUF domain R7-QPK (Homo sapiens, UniProt Q14671 828-1176, S1079Q;N1080P;E1083K)
Method in brief: as §1

PUM1 PUF domain R3-SRR = PUM1 PUF domain R3-SRR (Homo sapiens, UniProt Q14671 828-1176, C935S;Q939R)
Method in brief: as §1

PUM1 PUF domain R8-RRA = PUM1 PUF domain R8-RRA (Homo sapiens, UniProt Q14671 828-1176, N1122R;Y1123R;Q1126A)
Method in brief: as §1

PUM1 PUF domain R5-KQR = PUM1 PUF domain R5-KQR (Homo sapiens, UniProt Q14671 828-1176, C1007K;R1008Q;Q1011R)
Method in brief: as §1

PUM1 PUF domain R6-RPG = target: T1, PUM1 PUF domain R6-RPG (Homo sapiens, UniProt Q14671 828-1176, N1043R;Y1044P;Q1047G)
T1 sequence: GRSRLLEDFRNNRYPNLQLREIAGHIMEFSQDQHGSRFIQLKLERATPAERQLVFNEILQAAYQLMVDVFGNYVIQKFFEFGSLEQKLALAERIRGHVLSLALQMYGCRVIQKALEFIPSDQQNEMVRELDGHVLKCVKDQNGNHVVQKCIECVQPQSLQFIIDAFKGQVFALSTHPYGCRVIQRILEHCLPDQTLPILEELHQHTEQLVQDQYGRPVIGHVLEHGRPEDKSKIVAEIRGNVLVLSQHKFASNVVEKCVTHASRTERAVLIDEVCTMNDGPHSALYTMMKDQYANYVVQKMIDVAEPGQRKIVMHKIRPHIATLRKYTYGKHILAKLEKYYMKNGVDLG
Method in brief: as §1

PUM1 PUF domain R8-RHV = PUM1 PUF domain R8-RHV (Homo sapiens, UniProt Q14671 828-1176, N1122R;Y1123H;Q1126V)
Method in brief: as §1

PUM1 PUF domain R3-TYF = PUM1 PUF domain R3-TYF (Homo sapiens, UniProt Q14671 828-1176, C935T;R936Y;Q939F)
Method in brief: as §1

PUM1 PUF domain R4-NNA = PUM1 PUF domain R4-NNA (Homo sapiens, UniProt Q14671 828-1176, H972N;Q975A)
Method in brief: as §1

PUM1 PUF domain R5-EYR = PUM1 PUF domain R5-EYR (Homo sapiens, UniProt Q14671 828-1176, C1007E;R1008Y;Q1011R)
Method in brief: as §1

PUM1 PUF domain R3-MWH = PUM1 PUF domain R3-MWH (Homo sapiens, UniProt Q14671 828-1176, C935M;R936W;Q939H)
Method in brief: as §1

PUM1 PUF domain R4-CPV = PUM1 PUF domain R4-CPV (Homo sapiens, UniProt Q14671 828-1176, N971C;H972P;Q975V)
Method in brief: as §1

PUM1 PUF domain R5-HAD = PUM1 PUF domain R5-HAD (Homo sapiens, UniProt Q14671 828-1176, C1007H;R1008A;Q1011D)
Method in brief: as §1

PUM1 PUF domain R8-FYH = PUM1 PUF domain R8-FYH (Homo sapiens, UniProt Q14671 828-1176, N1122F;Q1126H)
Method in brief: as §1

PUM1 PUF domain R1-RLS = PUM1 PUF domain R1-RLS (Homo sapiens, UniProt Q14671 828-1176, S863R;R864L;Q867S)
Method in brief: as §1

PUM1 PUF domain R7-ASR = PUM1 PUF domain R7-ASR (Homo sapiens, UniProt Q14671 828-1176, S1079A;N1080S;E1083R)
Method in brief: as §1

PUM1 PUF domain R1-RKQ = PUM1 PUF domain R1-RKQ (Homo sapiens, UniProt Q14671 828-1176, S863R;R864K)
Method in brief: as §1

Sequence: GGCUAGAACUAGUGGAUCCCCCGGCGCCCGGCGGCUCGAGCCCGGGUAAGUGUUAAUAGUCUGCAUGCCGCCGGGCGCCAUGCCUGCAGGUCGACUCUAGAAAACAUG
- binding signal (PUM1 PUF domain R5-SMS): 0.83 log2 enrichment (interaction score)
- binding signal (PUM1 PUF domain R5-NQR): 4.88 log2 enrichment (interaction score)
- binding signal (PUM1 PUF domain R5-FNL): 3.47 log2 enrichment (interaction score)
- binding signal (PUM1 PUF domain R5-RFV): 4.04 log2 enrichment (interaction score)

Sequence: GGCUAGAACUAGUGGAUCCCCCGGCGCCCGGCGGCUCGAGCCCGGGUAAGUCUAAAUAGUCUGCAUGCCGCCGGGCGCCAUGCCUGCAGGUCGACUCUAGAAAACAUG
- binding signal (PUM1 PUF domain R7-QPK): 4.87 log2 enrichment (interaction score)

Sequence: GGCUAGAACUAGUGGAUCCCCCGGCGCCCGGCGGCUCGAGCCCGGGUAAGUGUGAAUAGUCUGCAUGCCGCCGGGCGCCAUGCCUGCAGGUCGACUCUAGAAAACAUG
- binding signal (PUM1 PUF domain R5-SMS): 2.69 log2 enrichment (interaction score)
- binding signal (PUM1 PUF domain R5-RFV): 1.88 log2 enrichment (interaction score)

Sequence: GGCUAGAACUAGUGGAUCCCCCGGCGCCCGGCGGCUCGAGCCCGGGUAAGUGUAAGUAGUCUGCAUGCCGCCGGGCGCCAUGCCUGCAGGUCGACUCUAGAAAACAUG
- binding signal (PUM1 PUF domain R3-SRR): 2.24 log2 enrichment (interaction score)

Sequence: GGCUAGAACUAGUGGAUCCCCCGGCGCCCGGCGGCUCGAGCCCGGGUAAGUGUAAAUAGUCUGCAUGCCGCCGGGCGCCAUGCCUGCAGGUCGACUCUAGAAAACAUG
- binding signal (PUM1 PUF domain R8-RRA): 1.42 log2 enrichment (interaction score)
- binding signal (PUM1 PUF domain R5-KQR): 0.64 log2 enrichment (interaction score)
- binding signal (PUM1 PUF domain R6-RPG): 3.6 log2 enrichment (interaction score)
- binding signal (PUM1 PUF domain R8-RHV): 3.99 log2 enrichment (interaction score)
- binding signal (PUM1 PUF domain R3-TYF): 6.49 log2 enrichment (interaction score)
- binding signal (PUM1 PUF domain R5-RFV): 2.29 log2 enrichment (interaction score)
- binding signal (PUM1 PUF domain R4-NNA): 2.12 log2 enrichment (interaction score)
- binding signal (PUM1 PUF domain R5-EYR): 5.2 log2 enrichment (interaction score)
- binding signal (PUM1 PUF domain R3-MWH): 2.6 log2 enrichment (interaction score)
- binding signal (PUM1 PUF domain R3-SRR): 0.87 log2 enrichment (interaction score)
- binding signal (PUM1 PUF domain R4-CPV): 1.1 log2 enrichment (interaction score)

Sequence: GGCUAGAACUAGUGGAUCCCCCGGCGCCCGGCGGCUCGAGCCCGGGUAAGUGUAACUAGUCUGCAUGCCGCCGGGCGCCAUGCCUGCAGGUCGACUCUAGAAAACAUG
- binding signal (PUM1 PUF domain R3-SRR): 3.34 log2 enrichment (interaction score)

Sequence: GGCUAGAACUAGUGGAUCCCCCGGCGCCCGGCGGCUCGAGCCCGGGUAAGUGUCAAUAGUCUGCAUGCCGCCGGGCGCCAUGCCUGCAGGUCGACUCUAGAAAACAUG
- binding signal (PUM1 PUF domain R5-KQR): 2.87 log2 enrichment (interaction score)
- binding signal (PUM1 PUF domain R5-HAD): 6.65 log2 enrichment (interaction score)
- binding signal (PUM1 PUF domain R5-NQR): 4.31 log2 enrichment (interaction score)
- binding signal (PUM1 PUF domain R5-RFV): 5.48 log2 enrichment (interaction score)

Sequence: GGCUAGAACUAGUGGAUCCCCCGGCGCCCGGCGGCUCGAGCCCGGGUAAGUGUAAUUAGUCUGCAUGCCGCCGGGCGCCAUGCCUGCAGGUCGACUCUAGAAAACAUG
- binding signal (PUM1 PUF domain R3-SRR): 3.98 log2 enrichment (interaction score)

Sequence: GGCUAGAACUAGUGGAUCCCCCGGCGCCCGGCGGCUCGAGCCCGGGUAAGCGUAAAUAGUCUGCAUGCCGCCGGGCGCCAUGCCUGCAGGUCGACUCUAGAAAACAUG
- binding signal (PUM1 PUF domain R8-RRA): 3.15 log2 enrichment (interaction score)
- binding signal (PUM1 PUF domain R8-FYH): 2.85 log2 enrichment (interaction score)
- binding signal (PUM1 PUF domain R8-RHV): 5.23 log2 enrichment (interaction score)

Sequence: GGCUAGAACUAGUGGAUCCCCCGGCGCCCGGCGGCUCGAGCCCGGGUAAGUGUACAUAGUCUGCAUGCCGCCGGGCGCCAUGCCUGCAGGUCGACUCUAGAAAACAUG
- binding signal (PUM1 PUF domain R4-CPV): 1.61 log2 enrichment (interaction score)

Sequence: GGCUAGAACUAGUGGAUCCCCCGGCGCCCGGCGGCUCGAGCCCGGGUAAGUGUAAAUCGUCUGCAUGCCGCCGGGCGCCAUGCCUGCAGGUCGACUCUAGAAAACAUG
- binding signal (PUM1 PUF domain R1-RLS): 1.22 log2 enrichment (interaction score)

Sequence: GGCUAGAACUAGUGGAUCCCCCGGCGCCCGGCGGCUCGAGCCCGGGUAAGUUUAAAUAGUCUGCAUGCCGCCGGGCGCCAUGCCUGCAGGUCGACUCUAGAAAACAUG
- binding signal (PUM1 PUF domain R7-ASR): 2.25 log2 enrichment (interaction score)

Sequence: GGCUAGAACUAGUGGAUCCCCCGGCGCCCGGCGGCUCGAGCCCGGGUAAGUGUAAAUGGUCUGCAUGCCGCCGGGCGCCAUGCCUGCAGGUCGACUCUAGAAAACAUG
- binding signal (PUM1 PUF domain R1-RKQ): 2.35 log2 enrichment (interaction score)

Sequence: GGCUAGAACUAGUGGAUCCCCCGGCGCCCGGCGGCUCGAGCCCGGGUAAGUGUAAAUUGUCUGCAUGCCGCCGGGCGCCAUGCCUGCAGGUCGACUCUAGAAAACAUG
- binding signal (PUM1 PUF domain R1-RLS): 2.64 log2 enrichment (interaction score)

Sequence: GGCUAGAACUAGUGGAUCCCCCGGCGCCCGGCGGCUCGAGCCCGGGUAAGUGUAUAUAGUCUGCAUGCCGCCGGGCGCCAUGCCUGCAGGUCGACUCUAGAAAACAUG
- binding signal (PUM1 PUF domain R4-NNA): 4.34 log2 enrichment (interaction score)
- binding signal (PUM1 PUF domain R4-CPV): 2.93 log2 enrichment (interaction score)
